# Results as given in ChEMBL document CHEMBL4513216, “Probing the Open Global Health Chemical Diversity Library for Multistage-Active Starting Points for Next-Generation Antimalarials” (ACS Infect Dis, 2020).
# The whole screen tested about 69,000 compounds, of which about 8,600 (12%) showed an effect of 50% or more. The full list was thinned out, with strong results kept by preference.
# System: Plasmodium berghei
# Test: Screen against P. berghei liver stage (PbLuc), transformed with Luciferase, at 10uM
# Type: functional, HepG2
# Conditions: tested at 10 uM
row,Structure (SMILES),INHIBITION [%]
1,Cc1ccc(C(=O)Nc2ccccc2N2CCCC2)n1C,21.2
2,CCc1csc(C2CCCN(C(=O)c3cnn(CC)c3)C2)n1 (configuration not stated),-19.7
3,CN(C)CC(=O)N1CCC2(CCN(Cc3cccc(F)c3)CC2)C1,9.97
4,O=C(c1cn(CC(=O)N2CCCCCC2)c2ccccc12)C1CC1,27.8
5,Cn1cnc2c(-c3cccnc3)nc(C3CCNCC3)cc21,48.4
6,COCc1nc(-c2ccc(S(=O)(=O)N3CCCC3)cc2)cs1,61
7,COc1c(Cl)cccc1NCc1csc(NC(C)=O)n1,89.4
8,CCOC(=O)c1sc(NC(=O)COC)c(C#N)c1C,-30.8
9,CCOCCC(=O)Nc1ccnn1-c1ccc(Cl)cc1,12.9
10,CN(C)C(=O)c1c[nH]nc1C1CCN(S(=O)(=O)c2ccccc2)CC1,-36.4
11,CC1COCCN1Cc1nc(Cc2ccccc2)no1 (configuration not stated),54.4
12,c1csc(CN2CCC3(CCOCC3COCC3CC3)CC2)n1 (configuration not stated),-18.2
13,Cc1ccc(F)c(NS(=O)(=O)c2cc3c(c(C(=O)O)c2)OCCO3)c1,14.1
14,CN1CC(=O)N(c2cccnc2)Cc2c(NC3CC3)ncnc21,41.6
15,Clc1ccccc1C1(c2ccnc(-c3ccncc3)n2)CCNCC1,55.1
16,Cc1ncccc1NC(=O)[C@H]1C[C@@H]2CCN(Cc3nccs3)C[C@@H]2O1,31.8
17,Cc1cc(=O)n(C)cc1NC(=O)Cc1ccc(C(F)(F)F)cc1,11.7
18,CCN1C[C@@H]2[C@@H](OC)CCN(S(=O)(=O)c3cccnc3)[C@@H]2C1,26.4
19,CC(C)OCCN1CCC(Nc2ncc(Br)cn2)CC1,28.7
20,CC1(C)CC(n2cc3nc(N4CCOCC4)[nH]cc-3c2=O)CC(C)(C)N1,60.1
21,O=C1COC2(CCN(C(=O)c3ccco3)CC2)CN1Cc1cccnc1,43.2
22,O=C([C@@H]1CCO[C@@H]2CCN(CC3CC3)C[C@H]21)N1CCCCO1,61.5

row,Structure (SMILES),INHIBITION [%]
1,CCCN(C(=O)COC)c1nc2c(s1)CCc1c-2cnn1C,5.13
2,c1ccc(C2CN(c3ncnc4[nH]cnc34)CCO2)cc1 (configuration not stated),-66.9
3,Cn1cc(C[C@H]2[C@H](O)CCN2Cc2ccc3c(c2)OCO3)cn1,22.9
4,CCc1csc(CNC2CCN(c3ccc(C)cc3)CC2)n1,1.94
5,O=C(NC[C@]1(O)CN(Cc2ncccc2F)C[C@H]1O)c1cc[nH]n1,40.4
6,COC(=O)c1ccc(CNC(=O)Nc2ccc(=O)n(C)c2)cc1,59.3
7,COCCc1noc(CN2CCCC(Cn3nc(C)nc3C)C2)n1 (configuration not stated),40.9
8,COC(=O)CCCNC(=O)N1CCc2c(F)ccc(F)c2C1,28.7
9,COCC(C)N(Cc1ccccc1OC)C(=O)c1cc(C)[nH]c(=O)c1 (configuration not stated),29.4
10,COC(=O)N1CCN(Cc2ccccc2Cl)CC1,33.7
11,COc1cc2[nH]c(C(=O)O)cc2c(OC)c1C,-13.1
12,Cc1occc1C(=O)NCc1cccnc1N(C)C,33.15
13,O=C(NCc1nnc2ccccn12)N1CCc2sccc2C1,-27.6
14,Cc1occc1C(=O)Nc1ccnc(OC2CCOC2)c1 (configuration not stated),7.84
15,CNCCCNC1CCN(c2ccc(-n3ccnc3)cc2)CC1,-7.2
16,Cc1ccccc1SC1CCN(C(=O)CCCS(N)(=O)=O)CC1,53.7
17,Cc1cnn(CC2CCN(CC(O)Cn3cccn3)CC2)c1 (configuration not stated),68.5
18,Cc1ccc(C(C(=O)NCc2n[nH]c(N)n2)N(C)C)cc1 (configuration not stated),19.5
19,CNC(=O)CN1CCC(NC(=O)N(C)Cc2c(C)noc2C)CC1,34.25
20,CCn1ncc2c1CCCC2NCc1ccc(OC)c(F)c1 (configuration not stated),21.5
21,Cc1ccc2nc(C(=O)N(C)[C@@H]3CC[C@@H](N4CCCC4)[C@@H]3O)cn2c1,1.068
22,Cc1cc(NC(=O)C(c2cccc(F)c2)N2CCOCC2)sn1 (configuration not stated),-22.8

row,Structure (SMILES),INHIBITION [%]
1,CC[C@H](C)Nc1ncc(-c2cccc(NC(=O)CNC)c2)cn1,-21.1
2,Cn1ccc2cc(C(=O)N3CC[C@@]4(O)CCCC[C@H]4C3)ccc21,-4.87
3,O=C(NCc1nnc2n1CCC2)c1ccc(C2CCCO2)s1 (configuration not stated),-1.7
4,CCn1ncc2c1CCCC2NCc1ccc(C)s1 (configuration not stated),-21.9
5,CCNC(=O)CNC(=O)Nc1cccc(Cl)c1SC(F)F,64.3
6,CC(NCc1ccc(C(N)=O)cc1)c1ccc(Cl)c(Cl)c1 (configuration not stated),-29.2
7,CN1CCN(c2ccccc2CNC(=O)Cc2cccc(F)c2)CC1,30.3
8,Cc1nnc2n1CCN(Cc1csc(COc3ccccc3)n1)C2,-0.113
9,O=C(c1nccc2ccccc12)N1CCCCC1Cn1cccn1 (configuration not stated),3.73
10,COc1cccc(CC2(C(=O)O)CCN(c3nccs3)CC2)c1,22.3
11,Cc1cc(CN(C)C2CCCN(Cc3noc(C)n3)C2)no1 (configuration not stated),-14.7
12,Cc1ccc(-n2nnc(C(=O)NC(C)C)c2C2CC2)cc1,15.5
13,Cc1cc(OCC(N)=O)ccc1NC(=O)C(C)Cc1ccccc1F (configuration not stated),39.6
14,Cc1cccc(C(=O)N2CC[C@@H]3[C@H]2CCC(=O)N3c2ccccc2)n1,65.7
15,CN1CCN(Cc2c(Cl)ccc(O)c2Cl)CC1C(=O)O (configuration not stated),-27.6
16,Cc1nnc2ccc(N3CCC(C(=O)Nc4nccs4)CC3)nn12,39.3
17,CC(NC(=O)CCCC(=O)c1cccs1)c1nnc2n1CCC2 (configuration not stated),7.12
18,Cc1nc(C)c(C)c(N2C[C@@H](CN3CCCN(C)CC3)[C@@H](CO)C2)n1,15.5
19,O=C(O)C(c1ccc(O)cc1)N1CCC(N2CCSCC2)CC1 (configuration not stated),18.6
20,Cc1ccc(S(=O)(=O)n2ccn(C(=O)CC(C)C)c2=O)cc1,40
21,CC(C)(C)NC(=O)NCc1cnn2ccccc12,35.2
22,Cc1ccc(CN2CCC3(CCCC(=O)N3)CC2)s1,-24.5

row,Structure (SMILES),INHIBITION [%]
1,CC(Cn1cc(Br)cn1)C(=O)Nc1ccncc1 (configuration not stated),-24.7
2,COc1cc(CN)c(OC)c2c1OCO2,-3.48
3,CCN(CC)Cc1ccc(C(=O)N2CCCC2Cn2cccn2)o1 (configuration not stated),4.05
4,Cc1nn(C)c(C)c1OCC(=O)NCc1cccc(CO)c1,-8.92
5,COc1ccc(C(C)NCc2cnnn2C)cc1F (configuration not stated),36.6
6,O=C(c1ccc(-n2cnnn2)cc1)N1CCCC(n2ccnc2)C1 (configuration not stated),26.4
7,Cc1nc(C)n(C2CCCN(C(=O)CCOc3cccc(F)c3)C2)n1 (configuration not stated),33.3
8,Nc1nccc(N2CCC(c3cc(Cc4ccccc4)n[nH]3)CC2)n1,78.8
9,O=C(CC1CN(Cc2ccccc2)CCO1)NC1CCCC1 (configuration not stated),-15.8
10,Cc1cccc(CN2CCc3onc(Cn4cccc4)c3C2)n1,31.5
11,CCN(Cc1ccccc1)C(=O)CN1CCOC(Cn2cncn2)C1 (configuration not stated),-122
12,O=c1cc(N2CCCC2)cnn1Cc1noc(C2CCCO2)n1 (configuration not stated),47.1
13,Cc1cccnc1NC(=O)NCc1ccc(N2CCNC(=O)C2)cc1,21.7
14,CSc1ncccc1C(=O)N1C[C@@H]2CC[C@H]1CN(C(=O)N(C)C)C2,30.3
15,O=C(CNc1cc(-n2cnnn2)ccc1F)NCc1ccccc1,53.4
16,CC(C)c1sc(Cl)nc1C(=O)NCc1ccncc1,-23
17,COc1ccccc1[C@@H]1CN(Cc2csc(C(C)=O)c2)C[C@H]1C(=O)O,-82.7
18,Cc1sc2nc(C(F)(F)F)nc(N3CCCN(C)CC3)c2c1C,53.9
19,Cc1ccc(N2CC[C@H](O)[C@@H]2Cc2cnn(C)c2)nn1,-15.9
20,Cc1cncc(C(=O)N2CCC3(CC2)NC(=O)CC3c2ccccc2)c1 (configuration not stated),-3.88
21,CCn1cc(-c2nn3c(C(F)(F)F)nnc3s2)cn1,-11.4
22,CCCN1CCCn2nc(CNS(=O)(=O)c3cnn(CC)c3)cc2C1,29.1

row,Structure (SMILES),INHIBITION [%]
1,c1cncc(-c2ccc3c(c2)CCC32CCN(Cc3nccs3)CC2)c1,57.1
2,C[C@@H]1CN(Cc2ccncc2)C[C@@]1(O)C1CC1,3.19
3,CNS(=O)(=O)c1ccc(CNC(=O)N(C)CC(O)COC)cc1 (configuration not stated),36.3
4,CCn1nc(C)c(NC(=O)CN2CCC(c3ccccc3Cl)C2)c1C (configuration not stated),48.2
5,Cc1cc(CN2CCc3nc(N4CCOCC4)nc(O)c3CC2)c(C)s1,90.7
6,CCCc1cc(C(=O)N(Cc2cccnc2)Cc2cccnc2)[nH]n1,6.28
7,COc1ccccc1C1(CNCc2cccc(O)c2)CCOCC1,51.3
8,Cc1nc(CN2C(=O)C[C@@H]3[C@@H]2CCN3CC2CCOCC2)cs1,-5.08
9,CCc1nc2n(n1)CC(NCc1nc(C)ccc1O)CC2 (configuration not stated),-15
10,CC(NCc1cnc(C2CCC2)s1)c1ccccc1-n1cccn1 (configuration not stated),11.9
11,Cc1cc(NC(=O)NC2CCN(C(C)C)CC2)c2ncccc2c1,70.5
12,c1ccc2c(c1)ccn2CCCNC1CCOC2(CCOCC2)C1 (configuration not stated),-27.5
13,NC(=O)NCC1CCCCN1Cc1nc(-c2ccco2)no1 (configuration not stated),-31.1
14,CCn1ccnc1CN1CCCC1C(=O)Nc1nccs1 (configuration not stated),72.2
15,COC[C@@H]1CCC[C@@]12CN(C(=O)C1CCOCC1)CCO2,33.1
16,O=S(=O)(C1CC1)N1CCO[C@H]2[C@@H](Oc3ncccc3F)CC[C@@H]21,-30
17,CCn1nnc2c1C(COCC(=O)N(C)C)CN(Cc1ccoc1)C2 (configuration not stated),53.4
18,Cc1noc(C)c1CN1CCO[C@H]2CN(Cc3cccc(F)c3)C[C@H]21,62.9
19,OCCN1CC2(CCN(CC3CC3)CC2)c2ccccc21,26
